ALDH1A1 inh: ALDH1A1 (human) enzyme inhibition. Purified ALDH1A1, NADH fluorescence, propionaldehyde substrate. Potency, µM (doses to about 75.3 µM), for inactives: at the top dose activity, negative = inhibition, usual class: inhibitors. hit rate 7.3% among 220,000;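 further: potency means the concentration at half of the fitted maximal effect; plate controls were no enzyme wells and a reference inhibitor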
Target sequence (P00352 whole entry, looked up): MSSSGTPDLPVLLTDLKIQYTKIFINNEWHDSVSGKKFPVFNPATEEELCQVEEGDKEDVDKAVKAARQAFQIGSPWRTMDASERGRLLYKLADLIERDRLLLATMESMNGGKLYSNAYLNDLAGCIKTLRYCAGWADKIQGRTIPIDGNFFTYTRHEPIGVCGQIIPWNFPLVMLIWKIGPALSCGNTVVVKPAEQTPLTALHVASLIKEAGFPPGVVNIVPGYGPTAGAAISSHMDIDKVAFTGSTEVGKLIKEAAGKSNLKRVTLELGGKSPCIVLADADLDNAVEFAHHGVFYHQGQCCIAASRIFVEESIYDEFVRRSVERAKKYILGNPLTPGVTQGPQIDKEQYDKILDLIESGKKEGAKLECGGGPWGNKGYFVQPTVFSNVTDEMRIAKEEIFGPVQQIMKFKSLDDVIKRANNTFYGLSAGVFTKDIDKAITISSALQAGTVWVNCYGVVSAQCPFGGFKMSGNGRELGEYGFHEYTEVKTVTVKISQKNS
IMPase Li inh: membrane-permeable IMPase blocker, potentiated with lithium | Potency, µM (titrated, usually from 59.4 µM), without a hit: top-dose activity, negative = IMPase inhibition, usual class: inhibitors | hit rate 0.35% among 210,000 | CHO-M1 cells, IP1 TR-FRET (IP-One), carbachol + lithium; active means well fitted inhibition curve with a large enough effect; inconclusive means small, poorly fitted or top-dose-only effect; inactive means no such curve, though single readings can be large or run the other way;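 further: IP1 builds up when IMPase is blocked and the TR-FRET signal falls; potency means the concentration at half of the fitted maximal effect; plate controls were basal vehicle for no effect and high inhibitor control for full effect; nearly all actives have a fitted effect of over 50% in size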
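IP1 accumulation measured by competitive TR-FRET in lysed CHO-M1 cells after 30 min compound exposure at 37C, with a small lithium addition to potentiate weak responses. Hill-equation AC50 from ratio and donor-channel data.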
IMPase cell inh: cell-permeable inhibitors of inositol monophosphatase (IMPase); P97697; CHO-M1 cells, IP1 accumulation, HTRF TR-FRET ratio; inhibition (IP1 accumulation), % at 46.1 µM; 120,000 tested, under 10 active; active means well fitted curve in the direction sought with a large enough effect in the signal ratio, not every such curve was filed as active; inconclusive means small, poorly fitted or top-dose-only effect, or a change in a side signal; inactive means no such curve, though single readings can be large or run the other way; the % refers to the signal ratio;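 further: cells stimulated with carbachol in lithium chloride buffer; plate controls were DMSO basal wells for no effect and reference inhibitor wells for full effect; higher means more IMPase inhibition seen as more IP1 and lower FRET ratio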
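Carbachol-driven Gq signalling in CHO-M1 cells (2000/well) generates IP1. Compounds that block IMPase raise IP1 and so reduce the FRET signal from Eu-anti-IP1 and d2-IP1 after a 10 min room-temperature lysis.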
HPGD block: blocks human HPGD enzyme activity. P15428. purified HPGD, NADH fluorescence kinetic, PGE2 substrate. Potency, µM, inactives show at the highest dose activity change, negative = inhibition, most hits filed as inhibitors. hit rate 4.3% among 150,000; further: potency means the concentration at half of the fitted maximal effect
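NADH formation kinetics: reaction with 30 uM PGE2 and 1 mM NAD+ (final), 20 nM enzyme, Tris-HCl pH 8 with Tween 20, after 15 min compound preincubation at room temperature. Fluorescence change, last versus first of five reads.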
PNC assembly inh: perinucleolar compartment assembly inhibition; hit rate 3.1% among 140,000; PC3M PTB-GFP, PNC prevalence imaging, 16 h; active compounds read low; activity change (PNC), negative = inhibition, % at 10 µM;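 active means readout at or below -70, meaning at least 70% loss of cells showing the perinucleolar compartment, a nuclear body marking cancer cells; inconclusive means readout between -30 and a set limit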;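 further: plate controls were DMSO wells for no effect and camptothecin positive control wells for full effect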
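Compounds are pinned in duplicate onto adhered PC3M cells stably expressing GFP-tagged PTB and incubated 16 h at 37 C. Cells are then fixed, nuclei stained with Hoechst, and PNC-positive cells counted.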
Numbers without * were called inactive; u = inconclusive; x = no result given; [ ] = remark or other dose. Hits are enriched below; roughly 11% of the tested compounds scored in any of these assays. Unless noted, the call rests on the fitted dose curve; in most records, active means well fitted inhibition curve with a large enough effect (not every such curve was filed as active); inconclusive means small, poorly fitted or top-dose-only effect, or another doubt; inactive means no such curve, though single readings can be large or run the other way. Unless noted, on the % scale 0 is the no-effect control and ±100 the full control effect.

SMILES	ALDH1A1 inh	IMPase Li inh	IMPase cell inh	HPGD block	PNC assembly inh
COCCSc1ccccc1C(=O)Nc1ccc(Cl)cc1	-7%	18%	x	x	x
O=C(O)CN1C(=O)c2ccc(Oc3cccc4c3C(=O)N(CC(=O)O)C4=O)cc2C1=O	0%	16%[38.3 µM]	-6	-7%	u
Nc1nnnn1/N=C/c1cccc(OCc2ccccc2Cl)c1	1%	10%	u	-7%	-24
CCOC(=O)C(=O)C1=C(N2CCOCC2)/C(=C\c2cccc([N+](=O)[O-])c2)CC1	2.2µM*	21%	16	32µM*	-22
COc1ncc2nc(-c3ccccc3)c(=O)n(C3CC3)c2n1	u	-4%	x	x	x
CCCS(=O)(=O)N1CCN(S(=O)(=O)c2ccccc2[N+](=O)[O-])CC1	-6%	5%	x	x	x
CC[C@@]12CCCN3CCc4c(n(c5ccccc45)C(=O)C1)[C@H]32	5%[13.5 µM]	12%	-3[20.6 µM]	-4%	x
COC(=O)c1cccc(C23CC4(C2)[C@H](CN(CC2CCCCC2)[C@@H]4c2ccccc2)C3c2ccc(C(F)(F)F)cc2)c1 (some centres undefined)	3%	6%	x	-9%	x
O=C(Nc1ccccc1Cl)N1CCN(C/C=C/c2ccccc2)CC1	10%	4%	x	-3%	-91*
CCOC(=O)c1c(N)sc2c1CCCC2	20µM*	-7%[38.3 µM]	5	u	u
CCOc1ccc(C(=O)Nc2cccc(NC(=O)c3ccc(C(C)(C)C)cc3)c2)cc1Br	x	x	-3	x	x
O=C(NCc1ccc(F)cc1)C(=O)NCC1OCCN1S(=O)(=O)c1cccs1 (centres undefined)	-10%	3%	x	-5%	58
O=C(NC(=S)Nc1nc2c(s1)CSc1ccccc1-2)c1ccccc1	u	-11%[38.3 µM]	-9	20µM*	3
O=C(Nc1ccc(Nc2ccccc2)cc1)C(Cl)(Cl)Cl	u	7%	x	32µM*	19
COCCn1nnnc1CN1CCC(NC(=O)c2ccc(Br)cc2)CC1	5%	6%	11	-11%	-100*
CC(=O)[C@H](C(=N)C#N)C(=O)Nc1ccccc1	5%[13.5 µM]	0%	x	-11%	x
NC(=S)NNc1cccc(Cl)c1	1.6µM*	33%[38.3 µM]	-4	-22%	17
CC1CCCC(NS(=O)(=O)c2ccc3c(c2)OCCO3)C1C (centres undefined)	14µM*	-11%[38.3 µM]	3	-13%	11
CN1CCN(CC(=O)n2c3c(c4ccccc42)CCCC3)CC1	-11%	15%[38.3 µM]	2	0%	u
COc1ccc(Oc2nc(SC)nc3ccccc23)cc1	u	10µM*	-8[1.84 µM]	-14%	-28
CCS(=O)(=O)c1ccc2oc(SCC(=O)NC34CC5CC(CC(C5)C3)C4)nc2c1	0%	-1%[38.3 µM]	5	-13%	-26
CCN(CC)S(=O)(=O)c1ccc(N2CCOCC2)c(NC(=O)COc2ccccc2)c1	0.22µM*	12%	x	x	x
CC(C)C(=O)NS(=O)(=O)c1ccc(N)cc1	u	15%[38.3 µM]	-7	-1%	u
Cc1cccc(C(=O)Nc2ccc(N3CCN(S(C)(=O)=O)CC3)cc2)c1	2%	-2%	x	x	x
Cc1ccc2nc(SCC(=O)NCc3ccco3)c(C)cc2c1	16µM*	11%	x	x	x
SMILES	ALDH1A1 inh	IMPase Li inh	IMPase cell inh	HPGD block	PNC assembly inh
CCC(C)C(NC(=O)C(C)NC(=O)CNC(=O)CNC(=O)OCc1ccccc1)C(=O)OC (centres undefined)	2%	3%	-11	-10%	51
CCc1n[nH]c(=S)n1/N=C/c1cc(Br)c(OC)cc1OC	11%	0%	x	7.9µM*	154
Cc1cc(N)ccc1N1CCCC1	25µM*	45%[38.3 µM]	20	-5%	26
O=C(CN(Cc1ccccc1Cl)C(=O)c1ccc(CN2CCOCC2)o1)NCc1ccccc1	13µM*	3%[38.3 µM]	4	-11%	u
CCOc1ccccc1C(=O)NN1C(=O)CCC1=O	-1%	-4%	x	-4%	-114*
Cc1ccc(C(=O)CNc2ccc(Cl)cc2)cc1	10µM*	-4%	x	x	x
Cc1ccc(S(=O)(=O)c2cnc(-c3ccccc3)nc2N2CCCCC2)cc1	13µM*	10%	x	x	x
Cc1cccc(C(=O)Nc2sc(C)c(-c3ccccc3)c2C#N)c1	u	10%[38.3 µM]	0	u	36
CCOC(=O)c1c(NC(=O)CN2CCN(C(=O)c3ccco3)CC2)sc2c1CCCC2	24µM*	20%	4	-19%	-100*
Cc1ccc(NC(=S)Nc2ccc(C(C)C)cc2)cc1S(=O)(=O)N1CCCCCC1	18µM*	19%	x	u	-15
C[C@@H]1O[C@@H](O)[C@@H](O)[C@H](O)[C@H]1O	30%[13.5 µM]	-4%	x	-3%	x
COc1ccc(C2SCCN2C(=S)Nc2cccc(Cl)c2)cc1 (centres undefined)	u	11%	x	-12%	-102*
Cc1cc(C(=O)CN2C(=O)C(=O)N(CC(C)C)C2=O)c(C)n1-c1ccccc1F	u	-8%	x	x	x
O=C(CC(=O)c1cccc([N+](=O)[O-])c1)Nc1ccccc1Cl	3.5µM*	-7%	x	x	x
CCCOc1ccc(C2c3c(oc4ccccc4c3=O)C(=O)N2c2nnc(C(C)C)s2)cc1 (centres undefined)	x	x	-1	x	x
Cc1[nH]ccc(=O)c1OCc1c(F)cccc1Cl	15%	1%	x	x	x
CCOC(=O)c1[nH]cc(-c2ccccc2)c1N1CCOCC1	2.8µM*	20%[38.3 µM]	1	4µM*	-14
COC(=O)N1C2=C(c3ccccc3[C@@H]1CC(=O)Nc1ccc(Br)cc1)[C@@H]1C(=O)N(c3ccccc3)C(=O)[C@@H]1[C@H](C)C2	u	34%	x	-13%	x
COC(=O)c1oc2ccccc2c1NC(=O)/C=C/C(=O)O	2%	-10%	x	x	x
COC(=O)c1ccc(NC(=O)CNCc2ccncc2)cc1	22µM*	-6%	x	0%	-19
C[C@@]12C=Cc3occc3C1CC[C@@]13C[C@@H](CCC12)[C@@](O)(CO)C3 (some centres undefined)	1.4µM*	16%	x	-5%	x
COc1ccc2ccccc2c1C(=O)/C=C\c1ccoc1	20µM*	-11%	x	u	-11
CC(C)(C)N(Cc1ccccc1)C(=O)CCc1ccccc1	-17%	15%	x	x	x
COc1cc(OC)c(C2=Nc3ccc(Br)cc3C(c3ccccc3)N2CC(=O)NN)cc1OC (centres undefined)	7%	4%	x	x	x
COc1ccc(CCNC(=O)CSc2nc3[nH]ncc3c(=O)n2-c2ccccc2Br)cc1OC	22µM*	-1%	x	x	x

Screens (PubChem)
